Results filed as inconclusive are left out. Entries that show only a call come without a potency. Activity calls are given as the source filed them. Unless noted, the call rests on the fitted dose curve; in most records, active means well fitted curve in the direction sought with a large enough effect; inconclusive means small, poorly fitted or top-dose-only effect, or another doubt; inactive means no such curve, though single readings can be large; an effect the other way counts as inactive or inconclusive.
Columns and labels:
[1] = P-glycoprotein substrates identified in KB-8-5-11 adenocarcinoma cell line, qHTS therapeutic library screen (AID 1346987); conditions: outcome: dose series up to 44.5 µM unless noted; further: series mostly up to about 44 µM; nearly all actives have a fitted effect of over 65% in size
Procedure, shortened: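 KB-8-5-11, a colchicine-selected P-gp-overexpressing KB-3-1 subline, was grown without colchicine for the assay. Cells were seeded at 500 cells/well, dosed in concentration-response and incubated 72 h at 37 degree C, 5% CO2. Viability was read by CellTiter-Glo luminescence.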

[2] = NS1 protein of Zika virus - qHTS assay to identify small molecule inhibitors in human HEK 293 cells (AID 1347053); further: series mostly up to about 46 µM; nearly all actives have a fitted effect of over 55% in size
Procedure, shortened: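 Following 20 h seeding, HEK 293 cells took compound, then 1 h later ZIKV MR766 (MOI = 0.5). Incubation ran 24 h at 37 C before TR-FRET detection of NS1; a drop in signal indicates inhibition.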

[3] = qHTS of pediatric cancer cell lines to identify multiple opportunities for drug repurposing: Primary screen for TC32 cells (AID 1347089); further: nearly all actives have a fitted effect of over 60% in size
Procedure, shortened: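 Luminescent CellTiter-Glo read-out of metabolically active TC32 cells after 48 h compound exposure. Primary: MIPE 11-point, 0.78 nM–46 µM; NPC 8-point, 0.59 nM–46 µM. Confirmatory: 11-point dilutions.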

[4] = qHTS of pediatric cancer cell lines to identify multiple opportunities for drug repurposing: Primary screen for DAOY cells (AID 1347090); further: series mostly up to about 46 µM; nearly all actives have a fitted effect of over 55% in size
Procedure, shortened: (§1)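 Cell viability, CellTiter-Glo luminescence; 500-1,000 cells/well, 8- or 11-point titration, 48 h compound exposure at 37 degrees C, 5% CO2. Controls: DMSO neutral, bortezomib 2.3 µM final as positive.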

[5] = qHTS of pediatric cancer cell lines to identify multiple opportunities for drug repurposing: Primary screen for SJ-GBM2 cells (AID 1347091)
Procedure, shortened: as §1

[6] = qHTS of pediatric cancer cell lines to identify multiple opportunities for drug repurposing: Primary screen for A673 cells (AID 1347092); further: nearly all actives have a fitted effect of over 45% in size
Procedure, shortened: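 A673 cells (500-1,000 cells/well in growth media) were pre-incubated 5 h at 37 degrees C, then exposed to compounds for 48 h. Viability was read as CellTiter-Glo luminescence; concentration-response curves came directly from the primary screen.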

[7] = qHTS of pediatric cancer cell lines to identify multiple opportunities for drug repurposing: Primary screen for SK-N-MC cells (AID 1347093); further: potency means the concentration at half of the fitted maximal effect
Procedure, shortened: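 Metabolically active cells were quantified by ATP-dependent luminescence (CellTiter-Glo, 15 min at room temperature) following 48 h treatment. Cells had been plated at 500-1,000 per well and settled for 5 h beforehand.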

[8] = qHTS of pediatric cancer cell lines to identify multiple opportunities for drug repurposing: Primary screen for BT-37 cells (AID 1347094); further: potency means the concentration at half of the fitted maximal effect
Procedure, shortened: (§2)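 Readout: CellTiter-Glo luminescence, 48 h treatment. Controls DMSO (neutral) and bortezomib 2.3 µM final (positive). Potency and efficacy taken from primary-screen concentration-response curves.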

[9] = qHTS of pediatric cancer cell lines to identify multiple opportunities for drug repurposing: Primary screen for NB-EBc1 cells (AID 1347095)
Procedure, shortened: as §2

[10] = qHTS of pediatric cancer cell lines to identify multiple opportunities for drug repurposing: Primary screen for U-2 OS cells (AID 1347096); further: nearly all actives have a fitted effect of over 50% in size
Procedure, shortened: (§3)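 Cells (500-1,000/well) rested 5 h, then received compounds for 48 h; metabolically active cells were measured by CellTiter-Glo luminescence. Final concentrations spanned up to 46 µM (MIPE, 11-point) or 0.59 nM-46 µM (NPC, 8-point) in primary screens, 11-point in follow-ups.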

[11] = qHTS of pediatric cancer cell lines to identify multiple opportunities for drug repurposing: Primary screen for Saos-2 cells (AID 1347097); further: nearly all actives have a fitted effect of over 40% in size; further: potency means the concentration at half of the fitted maximal effect
Procedure, shortened: as §2

[12] = qHTS of pediatric cancer cell lines to identify multiple opportunities for drug repurposing: Primary screen for NB1643 cells (AID 1347099); further: nearly all actives have a fitted effect of over 50% in size
Procedure, shortened: as §2

[13] = qHTS of pediatric cancer cell lines to identify multiple opportunities for drug repurposing: Primary screen for LAN-5 cells (AID 1347100)
Procedure, shortened: as §3

[14] = qHTS assay to identify small molecule inhibitors of chordoma cells - UCH-2 (AID 1259356); further: series mostly up to about 46 µM
[15] = qHTS of pediatric cancer cell lines to identify multiple opportunities for drug repurposing: Primary screen for SK-N-SH cells (AID 1347098); further: nearly all actives have a fitted effect of over 65% in size
Procedure, shortened: as §3

[16] = target: Atrial natriuretic peptide receptor 1 (Homo sapiens) (UniProt P16066); assay: Natriuretic polypeptide receptor (hNpr1) antagonism - Pilot screen (AID 1347049; calls by dose curve;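 further: agonist-evoked cGMP luminescence read 20 min after hNppA addition; series mostly up to about 58 µM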)
Procedure, shortened: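 Readout is cGMP-driven firefly luciferase luminescence in HEK293 cells carrying hNpr1 and a PDE5-domain GloSensor, read before and 20 min after 0.1 nM hNppA stimulation. Cells had 2% substrate reagent for 2 h and test compound for 30 min.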

[17] = target: Tyrosine-protein phosphatase non-receptor type substrate 1 (Homo sapiens) + Leukocyte surface antigen CD47 (Homo sapiens) (UniProt P78324+Q08722); assay: CD47-SIRPalpha protein protein interaction - LANCE assay qHTS validation (AID 1347057; active means well fitted curve in the direction sought with a large enough effect in the signal ratio, with a control signal flat, not every such curve was filed as active; the % refers to the signal ratio; further: series mostly up to about 38 µM)
Procedure, shortened: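 First, His-tagged CD47 and Eu-labelled anti-His antibody met the compound for 30 min; next, site-specifically biotinylated SIRPalpha was added for 30 min; finally streptavidin-APC was added before reading the TR-FRET ratio.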

[18] = target: Parathyroid hormone/parathyroid hormone-related peptide receptor (Homo sapiens) (UniProt Q03431); assay: qHTS for PTHR1 Agonists: Optimization Screen against the NCGC LOPAC library (AID 1347079);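 further: GloSensor cAMP luminescence in HEK-293 GP2 cells expressing human PTHR1 with IBMX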
Procedure, shortened: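 Agonist readout: GloSensor cAMP luminescence, read after 15 min at room temperature. HEK-293-derived GP2 line carries PTHR1; compounds tested as a titration for 1 hr at 37C in presence of IBMX. M-PTH (1-15) served as control.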

Chain of Atrial natriuretic peptide receptor 1 (Homo sapiens) (P16066 whole entry, looked up): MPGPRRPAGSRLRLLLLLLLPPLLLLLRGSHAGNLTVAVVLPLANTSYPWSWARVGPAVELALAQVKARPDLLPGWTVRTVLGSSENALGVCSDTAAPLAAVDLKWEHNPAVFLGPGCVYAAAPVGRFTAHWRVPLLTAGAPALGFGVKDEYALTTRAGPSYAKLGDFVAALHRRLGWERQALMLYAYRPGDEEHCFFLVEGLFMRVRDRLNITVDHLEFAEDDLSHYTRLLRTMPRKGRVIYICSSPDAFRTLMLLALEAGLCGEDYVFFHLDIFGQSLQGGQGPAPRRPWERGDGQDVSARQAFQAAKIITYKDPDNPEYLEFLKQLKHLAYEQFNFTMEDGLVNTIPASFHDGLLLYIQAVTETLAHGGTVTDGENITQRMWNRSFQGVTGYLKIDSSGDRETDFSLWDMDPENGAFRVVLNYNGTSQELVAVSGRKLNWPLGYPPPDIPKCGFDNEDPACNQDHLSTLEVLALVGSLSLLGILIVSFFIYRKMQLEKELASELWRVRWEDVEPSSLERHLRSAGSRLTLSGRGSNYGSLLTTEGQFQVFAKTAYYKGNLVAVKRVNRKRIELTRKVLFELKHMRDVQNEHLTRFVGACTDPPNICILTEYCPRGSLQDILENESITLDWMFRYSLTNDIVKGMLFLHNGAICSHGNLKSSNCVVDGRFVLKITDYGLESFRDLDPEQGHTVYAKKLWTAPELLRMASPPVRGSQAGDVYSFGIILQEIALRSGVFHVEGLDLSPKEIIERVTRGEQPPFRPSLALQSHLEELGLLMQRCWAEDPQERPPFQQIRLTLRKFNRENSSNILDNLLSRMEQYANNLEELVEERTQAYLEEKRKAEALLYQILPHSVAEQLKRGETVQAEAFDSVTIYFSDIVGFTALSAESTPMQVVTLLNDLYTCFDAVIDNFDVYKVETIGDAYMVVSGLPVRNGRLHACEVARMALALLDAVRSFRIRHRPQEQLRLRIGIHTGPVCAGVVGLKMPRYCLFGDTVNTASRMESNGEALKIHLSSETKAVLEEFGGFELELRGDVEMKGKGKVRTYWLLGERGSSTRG
Chain of Parathyroid hormone/parathyroid hormone-related peptide receptor (Homo sapiens) (Q03431 whole entry, looked up): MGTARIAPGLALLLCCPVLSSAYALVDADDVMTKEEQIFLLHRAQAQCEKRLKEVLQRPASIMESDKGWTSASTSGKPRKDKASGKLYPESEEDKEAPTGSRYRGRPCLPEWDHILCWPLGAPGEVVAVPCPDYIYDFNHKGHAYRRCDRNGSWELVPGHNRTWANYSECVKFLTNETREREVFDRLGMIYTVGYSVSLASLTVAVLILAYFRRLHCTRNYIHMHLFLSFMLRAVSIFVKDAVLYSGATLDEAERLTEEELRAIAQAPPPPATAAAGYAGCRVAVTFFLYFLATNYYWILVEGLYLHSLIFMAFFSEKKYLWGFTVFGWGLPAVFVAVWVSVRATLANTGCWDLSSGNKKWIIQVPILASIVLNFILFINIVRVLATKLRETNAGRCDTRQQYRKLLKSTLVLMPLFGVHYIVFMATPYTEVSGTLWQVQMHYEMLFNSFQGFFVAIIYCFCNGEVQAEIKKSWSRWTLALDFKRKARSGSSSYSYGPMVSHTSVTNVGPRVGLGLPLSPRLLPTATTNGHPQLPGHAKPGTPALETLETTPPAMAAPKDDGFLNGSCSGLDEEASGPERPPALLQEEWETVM
Chain of Tyrosine-protein phosphatase non-receptor type substrate 1 (Homo sapiens) + Leukocyte surface antigen CD47 (Homo sapiens) (P78324 whole entry, looked up): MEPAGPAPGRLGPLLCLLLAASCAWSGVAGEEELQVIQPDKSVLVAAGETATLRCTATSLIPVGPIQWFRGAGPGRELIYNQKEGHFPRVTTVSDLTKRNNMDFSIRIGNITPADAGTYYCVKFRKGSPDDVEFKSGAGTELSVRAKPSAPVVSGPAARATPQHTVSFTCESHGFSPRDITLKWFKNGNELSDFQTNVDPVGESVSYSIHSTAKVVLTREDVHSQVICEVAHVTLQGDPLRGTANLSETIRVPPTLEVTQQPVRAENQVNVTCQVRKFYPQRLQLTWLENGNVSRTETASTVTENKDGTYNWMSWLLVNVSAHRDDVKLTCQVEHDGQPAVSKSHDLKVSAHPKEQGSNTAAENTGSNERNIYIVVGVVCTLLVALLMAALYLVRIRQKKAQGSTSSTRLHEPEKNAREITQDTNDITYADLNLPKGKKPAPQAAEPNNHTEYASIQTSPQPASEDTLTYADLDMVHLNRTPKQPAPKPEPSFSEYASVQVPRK
Chain of Tyrosine-protein phosphatase non-receptor type substrate 1 (Homo sapiens) + Leukocyte surface antigen CD47 (Homo sapiens) (Q08722 whole entry, looked up): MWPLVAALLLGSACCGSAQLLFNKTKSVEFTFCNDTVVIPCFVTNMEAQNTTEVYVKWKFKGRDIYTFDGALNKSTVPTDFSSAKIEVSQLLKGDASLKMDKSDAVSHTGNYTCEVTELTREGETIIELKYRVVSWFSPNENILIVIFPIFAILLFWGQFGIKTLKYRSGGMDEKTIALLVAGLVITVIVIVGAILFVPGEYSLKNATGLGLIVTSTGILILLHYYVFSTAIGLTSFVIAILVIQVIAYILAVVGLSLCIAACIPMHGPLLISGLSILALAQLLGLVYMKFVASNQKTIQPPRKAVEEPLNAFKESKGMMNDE

CC(C)c1ncc([N+](=O)[O-])n1C
Potency [1]: inactive

Nc1ccc(N=Nc2ccccc2)c(N)n1
Potency [1]: inactive
outcome [2]: inactive
outcome [3]: inactive
outcome [4]: inactive
outcome [5]: inactive
Potency [6]: inactive
Potency [7]: inactive
Potency [8]: inactive
outcome [9]: inactive
outcome [10]: inactive
Potency [11]: inactive
outcome [12]: inactive
outcome [13]: inactive

CCOC(=O)Oc1c(OC)cc(C(=O)O[C@@H]2C[C@@H]3CN4CCc5c([nH]c6cc(OC)ccc56)[C@H]4C[C@@H]3[C@H](C(=O)OC)[C@H]2OC)cc1OC
Potency [1]: inactive

CC(C)CCC[C@@H](C)[C@H]1CC[C@H]2[C@@H]3CC[C@@H]4C[C@H](O)CC[C@]4(C)[C@H]3CC[C@]12C
Potency [1]: inactive

CN(C)CCCSc1ccccc1NC(=O)/C=C/c1ccccc1
Potency [14]: inactive
outcome [2]: inactive
outcome [3]: inactive
outcome [4]: inactive
Potency [7]: inactive
Potency [8]: inactive
outcome [9]: inactive
outcome [10]: inactive
Potency [11]: 21.1 µM (active)
outcome [15]: inactive

Oc1ccc(/C=C/c2cc(O)cc(O)c2)cc1
Potency [1]: inactive
outcome [16]: inactive
outcome [2]: inactive
outcome [17]: inactive
outcome [18]: inactive
outcome [3]: inactive
outcome [4]: inactive
Potency [7]: 15 µM (active)
Potency [8]: 19.5 µM (active)
outcome [9]: inactive
outcome [10]: inactive
Potency [11]: inactive
outcome [12]: inactive
outcome [13]: inactive

CN(Cc1ccccc1)Cc1ccccc1
Potency [1]: inactive
